Data reported in PubChem BioAssay.
Values without a mark were called inactive. Calls of active or inactive are those of the source.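 The calls were made as follows, unless noted: active = mean inhibition above 46.68%, the untreated control wells mean plus 3 SD; inactive = the rest.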

Molecular target: Nuclear receptor coactivator 1 (Homo sapiens) (UniProt Q15788)
Sequence (Q15788 whole entry, looked up): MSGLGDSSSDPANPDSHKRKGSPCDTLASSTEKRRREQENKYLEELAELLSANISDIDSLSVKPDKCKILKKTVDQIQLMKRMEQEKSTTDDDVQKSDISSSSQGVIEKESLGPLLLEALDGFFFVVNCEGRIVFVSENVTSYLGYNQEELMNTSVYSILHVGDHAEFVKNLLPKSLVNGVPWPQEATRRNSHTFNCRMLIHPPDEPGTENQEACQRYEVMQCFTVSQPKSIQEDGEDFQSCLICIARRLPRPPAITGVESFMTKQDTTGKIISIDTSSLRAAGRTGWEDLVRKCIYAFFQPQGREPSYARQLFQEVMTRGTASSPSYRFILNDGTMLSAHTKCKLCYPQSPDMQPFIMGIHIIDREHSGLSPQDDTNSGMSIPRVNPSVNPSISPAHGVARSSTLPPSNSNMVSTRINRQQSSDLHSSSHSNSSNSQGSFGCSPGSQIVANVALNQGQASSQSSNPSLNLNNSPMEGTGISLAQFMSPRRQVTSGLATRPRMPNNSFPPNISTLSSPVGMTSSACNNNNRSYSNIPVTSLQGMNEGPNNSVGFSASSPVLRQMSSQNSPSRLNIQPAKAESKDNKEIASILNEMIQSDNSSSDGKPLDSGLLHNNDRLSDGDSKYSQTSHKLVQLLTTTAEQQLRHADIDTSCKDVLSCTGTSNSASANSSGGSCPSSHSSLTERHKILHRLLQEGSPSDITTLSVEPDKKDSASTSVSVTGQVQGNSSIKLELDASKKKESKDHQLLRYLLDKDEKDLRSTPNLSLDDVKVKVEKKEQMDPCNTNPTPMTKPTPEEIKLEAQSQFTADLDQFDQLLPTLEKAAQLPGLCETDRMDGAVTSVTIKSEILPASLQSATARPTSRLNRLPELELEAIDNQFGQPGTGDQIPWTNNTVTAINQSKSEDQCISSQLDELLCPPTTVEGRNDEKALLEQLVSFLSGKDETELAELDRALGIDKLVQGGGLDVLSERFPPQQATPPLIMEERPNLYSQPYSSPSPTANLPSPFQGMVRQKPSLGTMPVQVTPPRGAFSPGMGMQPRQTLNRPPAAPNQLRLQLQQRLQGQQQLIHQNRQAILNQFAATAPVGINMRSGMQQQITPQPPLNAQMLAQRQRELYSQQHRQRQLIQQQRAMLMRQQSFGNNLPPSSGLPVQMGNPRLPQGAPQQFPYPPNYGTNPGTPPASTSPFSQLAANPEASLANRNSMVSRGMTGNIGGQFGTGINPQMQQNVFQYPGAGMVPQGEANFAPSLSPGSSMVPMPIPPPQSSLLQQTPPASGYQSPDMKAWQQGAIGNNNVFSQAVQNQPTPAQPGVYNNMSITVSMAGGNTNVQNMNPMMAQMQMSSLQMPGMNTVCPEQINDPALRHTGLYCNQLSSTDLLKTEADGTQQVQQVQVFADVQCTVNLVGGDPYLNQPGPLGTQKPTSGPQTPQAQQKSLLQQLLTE
Assay: SRC1 coactivator transcriptional activity inhibitors, confirmation, cell-based, luminescence, quadruplicate (AID 588820);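 also: 0% = DMSO wells and 100% = gossypol 36 µM treated wells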
Conditions: HEK293 GAL4-SRC1 luciferase reporter, at 3.6 µM, stronger effect = higher value
In the case of COc1ccc(CC(=O)Nc2ccc3c(c2)CCC3)cc1OC, the inhibition is reported as 10.1%.
Work on COc1ccc(C(=O)Nc2ccc(-c3ccc(C)o3)cc2)cc1S(=O)(=O)N1CCOCC1 yielded an inhibition of -16.1%.
CCN(C(=O)CN1C(=O)S/C(=C\c2cccc(Cl)c2)C1=O)C1CCS(=O)(=O)C1 (stereo not drawn) gave an inhibition of 4.59%.
With CCOc1cccc2cc(C(=O)N3CC(C)OC(C)C3)c(=O)oc12 (stereo not drawn) the inhibition was -9.95%.
O=C1C2C3C=CC(C3)C2C(=O)N1CN(Cc1ccccc1)CN1C(=O)C2C3C=CC(C3)C2C1=O (stereo not drawn) gave an inhibition of -20.9%.
COc1ccc(C[C@H]2COC(=O)[C@@H]2Cc2ccc(OC3OC(CO)C(O)C(O)C3O)c(OC)c2)cc1OC (stereo partly drawn) showed an inhibition of 9.39%.
With O=C(NC(=S)Nc1cccc(Cl)c1N1CCCCC1)c1ccco1 the inhibition was -11.6%.
Work on CC(=O)N/C(=N/c1nc(C)cc(C)n1)Nc1cccc(C)c1C yielded an inhibition of -0.27%.
With COc1cc(C=C2CCCC(=Cc3ccc(OCC4CO4)c(OC)c3)C2=O)ccc1OCC1CO1 (stereo not drawn) the inhibition was -119%.
With COc1ccccc1OCCC(=O)OCC(=O)NC(C)c1ccccc1 (stereo not drawn) the inhibition was -8.57%.
For c1cncc(CNC2CCCc3ccccc32)c1 (stereo not drawn), the inhibition was 0.67%.
With CC(=O)c1cn(CC(=O)Nc2cccc(C)c2C)c2ccccc12 the inhibition was -15.8%.
With CN1C(=O)C(O)(C2CCCCCC2=O)c2ccccc21 (stereo not drawn) the inhibition was -7.54%.
For COc1ccc(-c2nc(-c3ccc(NC(=O)c4ccncc4)cc3)no2)cc1OC, the inhibition was -3.19%.
COc1ccccc1-n1nnnc1SC(C)C(=O)NC1CCCC1 (stereo not drawn) showed an inhibition of -17.1%.
S=C(NC1CCCCC1)N1CCOCCOCCN(C(=S)NC2CCCCC2)CCOCCOCC1 gave an inhibition of 7.13%.
Work on Cc1ccc(C2/C(=C(\O)c3ccc4c(c3)OCCO4)C(=O)C(=O)N2Cc2cccnc2)cc1 (stereo not drawn) yielded an inhibition of -15.5%.
Work on Cc1c(C)n2c(SCC(=O)NCc3ccc4c(c3)OCO4)nnc2[nH]c1=O yielded an inhibition of -1.32%.
With Cc1cc(NC(=O)C(Cl)c2ccccc2)no1 (stereo not drawn) the inhibition was -11.5%.
Molecule c1ccc(-c2cn(-c3ccccc3)c3ncnc(N4CCCCC4)c23)cc1 has an inhibition of 1.38%.
In the case of Cc1cnccc1NC(=O)c1cccs1, the inhibition is reported as -0.39%.
Cc1ccccc1NC(=S)NNC(=O)c1csc2c1CCC(C)C2 (stereo not drawn) gave an inhibition of -45.9%.
Work on COc1ccc(OC)c(NC(=O)c2cc(-c3c(C)cc(C)cc3O)n[nH]2)c1 yielded an inhibition of 11.1%.
With Cc1cc(C)c(S(=O)(=O)N2CCCC2=O)c(C)c1N(C)S(C)(=O)=O the inhibition was 0.14%.
Molecule Cc1cccc(NC(=O)C2CCN(S(=O)(=O)c3ccc4c(c3)OCCCO4)CC2)n1 has an inhibition of -23.6%.
With COC(=O)C(=N/Nc1ccccc1C(=O)OC)/C(C)=N/O the inhibition was -2.93%.
Molecule Oc1c(C(Nc2nc3ccccc3s2)c2ccco2)ccc2cccnc12 (stereo not drawn) has an inhibition of 28.4%.
Molecule COc1ccc(S(=O)(=O)Nc2ccccc2C(=O)N2CCCC2)cc1OC has an inhibition of -5.26%.
In the case of C=C(C)c1cccc(C(C)(C)NC(=O)N(Cc2ccccc2)Cc2ccco2)c1, the inhibition is reported as -2.08%.
With O=C(Nc1ccc(Cc2ccncc2)cc1)c1ccc(S(=O)(=O)N2CCOCC2)cc1 the inhibition was -12.7%.
CN1CCN(CCC(=O)N/N=C/c2cc3c(cc2[N+](=O)[O-])OCO3)CC1 showed an inhibition of -2.3%.
Cc1ccc(C(=O)Nc2c3c(nn2C(C)(C)C)CS(=O)(=O)C3)cc1[N+](=O)[O-] gave an inhibition of -11%.
COc1ccc(S(=O)(=O)N(C)c2ccc(C(=O)Nc3cccnc3)cc2)cc1OC showed an inhibition of 14.3%.
Molecule Cc1ccc(O)c(Nc2ncnc3ccc([N+](=O)[O-])cc23)c1 has an inhibition of 17.6%.
For CCOc1ccc(OCCC(=O)OCC(=O)NNC(=O)c2ccccc2)cc1, the inhibition was -5.67%.
CCOc1ccc(NC(=O)c2ccc(CN3CCc4ccccc4C3)cc2)cc1 gave an inhibition of -25.7%.
Molecule COC(=O)c1sc2cnccc2c1N has an inhibition of 21.5%.
COC(=O)c1ccc2c(c1)NC(=O)c1ccccc1S2 showed an inhibition of -8.66%.
For CC(CC(=O)Nc1ccc(Cl)c(S(=O)(=O)N2CCOCC2)c1)c1ccccc1 (stereo not drawn), the inhibition was 1.13%.

System: not listed separately
Assay: VP16 transactivation inhibitors, counter-screen for SRC1 inhibitor project, cell-based, luminescence, high throughput (AID 588824; in the data active = inhibition above about 25%)
Conditions: cell-based VP16 transactivation luciferase luminescence; at 3.6 µM; stronger effect = higher value
Work on COc1ccc(CC(=O)Nc2ccc3c(c2)CCC3)cc1OC yielded an inhibition of 2.91%.
COc1ccc(C(=O)Nc2ccc(-c3ccc(C)o3)cc2)cc1S(=O)(=O)N1CCOCC1 gave an inhibition of 22.2%.
With CCN(C(=O)CN1C(=O)S/C(=C\c2cccc(Cl)c2)C1=O)C1CCS(=O)(=O)C1 (stereo not drawn) the inhibition was 4.57%.
Work on CCOc1cccc2cc(C(=O)N3CC(C)OC(C)C3)c(=O)oc12 (stereo not drawn) yielded an inhibition of -2.83%.
For O=C1C2C3C=CC(C3)C2C(=O)N1CN(Cc1ccccc1)CN1C(=O)C2C3C=CC(C3)C2C1=O (stereo not drawn), the inhibition was -14.3%.
For COc1ccc(C[C@H]2COC(=O)[C@@H]2Cc2ccc(OC3OC(CO)C(O)C(O)C3O)c(OC)c2)cc1OC (stereo partly drawn), the inhibition was 31% (active).
For O=C(NC(=S)Nc1cccc(Cl)c1N1CCCCC1)c1ccco1, the inhibition was 7.26%.
With CC(=O)N/C(=N/c1nc(C)cc(C)n1)Nc1cccc(C)c1C the inhibition was -6.32%.
For COc1cc(C=C2CCCC(=Cc3ccc(OCC4CO4)c(OC)c3)C2=O)ccc1OCC1CO1 (stereo not drawn), the inhibition was 9.37%.
COc1ccccc1OCCC(=O)OCC(=O)NC(C)c1ccccc1 (stereo not drawn) showed an inhibition of -18.5%.
Molecule c1cncc(CNC2CCCc3ccccc32)c1 (stereo not drawn) has an inhibition of -8.78%.
CC(=O)c1cn(CC(=O)Nc2cccc(C)c2C)c2ccccc12 gave an inhibition of 13%.
CN1C(=O)C(O)(C2CCCCCC2=O)c2ccccc21 (stereo not drawn) gave an inhibition of -0.98%.
In the case of COc1ccc(-c2nc(-c3ccc(NC(=O)c4ccncc4)cc3)no2)cc1OC, the inhibition is reported as 41.4% (active).
With COc1ccccc1-n1nnnc1SC(C)C(=O)NC1CCCC1 (stereo not drawn) the inhibition was -10.9%.
Molecule S=C(NC1CCCCC1)N1CCOCCOCCN(C(=S)NC2CCCCC2)CCOCCOCC1 has an inhibition of 7.75%.
With Cc1ccc(C2/C(=C(\O)c3ccc4c(c3)OCCO4)C(=O)C(=O)N2Cc2cccnc2)cc1 (stereo not drawn) the inhibition was -9.56%.
In the case of Cc1c(C)n2c(SCC(=O)NCc3ccc4c(c3)OCO4)nnc2[nH]c1=O, the inhibition is reported as -7.94%.
For Cc1cc(NC(=O)C(Cl)c2ccccc2)no1 (stereo not drawn), the inhibition was 3.89%.
Work on c1ccc(-c2cn(-c3ccccc3)c3ncnc(N4CCCCC4)c23)cc1 yielded an inhibition of 9.49%.
With Cc1cnccc1NC(=O)c1cccs1 the inhibition was 0.67%.
Molecule Cc1ccccc1NC(=S)NNC(=O)c1csc2c1CCC(C)C2 (stereo not drawn) has an inhibition of -23%.
COc1ccc(OC)c(NC(=O)c2cc(-c3c(C)cc(C)cc3O)n[nH]2)c1 gave an inhibition of 6.02%.
Cc1cc(C)c(S(=O)(=O)N2CCCC2=O)c(C)c1N(C)S(C)(=O)=O gave an inhibition of -4.1%.
For Cc1cccc(NC(=O)C2CCN(S(=O)(=O)c3ccc4c(c3)OCCCO4)CC2)n1, the inhibition was 17.2%.
COC(=O)C(=N/Nc1ccccc1C(=O)OC)/C(C)=N/O gave an inhibition of -4.44%.
In the case of Oc1c(C(Nc2nc3ccccc3s2)c2ccco2)ccc2cccnc12 (stereo not drawn), the inhibition is reported as 29.8% (active).
For COc1ccc(S(=O)(=O)Nc2ccccc2C(=O)N2CCCC2)cc1OC, the inhibition was -1.42%.
With C=C(C)c1cccc(C(C)(C)NC(=O)N(Cc2ccccc2)Cc2ccco2)c1 the inhibition was -0.46%.
Molecule O=C(Nc1ccc(Cc2ccncc2)cc1)c1ccc(S(=O)(=O)N2CCOCC2)cc1 has an inhibition of 9.65%.
Work on CN1CCN(CCC(=O)N/N=C/c2cc3c(cc2[N+](=O)[O-])OCO3)CC1 yielded an inhibition of -2.21%.
For Cc1ccc(C(=O)Nc2c3c(nn2C(C)(C)C)CS(=O)(=O)C3)cc1[N+](=O)[O-], the inhibition was -9.8%.
COc1ccc(S(=O)(=O)N(C)c2ccc(C(=O)Nc3cccnc3)cc2)cc1OC gave an inhibition of 17.4%.
In the case of Cc1ccc(O)c(Nc2ncnc3ccc([N+](=O)[O-])cc23)c1, the inhibition is reported as 23.6%.
CCOc1ccc(OCCC(=O)OCC(=O)NNC(=O)c2ccccc2)cc1 showed an inhibition of -3.09%.
For CCOc1ccc(NC(=O)c2ccc(CN3CCc4ccccc4C3)cc2)cc1, the inhibition was 36.5% (active).
Work on COC(=O)c1sc2cnccc2c1N yielded an inhibition of 4.54%.
COC(=O)c1ccc2c(c1)NC(=O)c1ccccc1S2 showed an inhibition of -1.54%.
In the case of CC(CC(=O)Nc1ccc(Cl)c(S(=O)(=O)N2CCOCC2)c1)c1ccccc1 (stereo not drawn), the inhibition is reported as 38.6% (active).
